Measurements: the supplement of paper PMC11417369
The full ranking holds about 25,000 sequences; the median of “ln(normalized median fluorescence intensity)” is about 9.3, and the highest 2% start at about 10. The full list was thinned out, with the highest values kept by preference.

These sequences were tested on PF3D7_0420300 AP2 domain 1 (GST-tagged) (assay: gcPBM binding intensity (ln(normalized median fluorescence intensity)); higher = stronger DNA binding).
In short: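 The highest Masliner-normalised natural-log median intensity across replicate spots of either probe orientation is reported as binding intensity. GST-tagged P. falciparum DNA-binding domains expressed in E. coli were applied for 1 h to an Agilent 4 × 180k array of primer-extended double-stranded 36-bp intergenic genomic probes plus negative controls, and bound protein was detected with Alexa488 anti-GST antibody and scanned at 488 nm.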
“GGTGGTGGTGGGTGGGTGCTTCTATTATTATATTAT [GTGCAC_site9391]” was tested, and the “gcPBM binding intensity (ln)” value was 10.7. For “TTTCTTAAAATGTTATGTACATATTTCGTTTCAAAG [XGTACX_site6102]”, the “gcPBM binding intensity (ln)” value was 9.01. With “CATACAGATGGACACACACACACACCCACAGACAAA [CACACA_site4431]” the “gcPBM binding intensity (ln)” value was 10.1. In the case of “AAAAAATCACAACACACACACACACTAATAAAAAAA [CACACA_site8410]”, the “gcPBM binding intensity (ln)” value is reported as 10.2. In the case of “AAAAAAAACAGACACACACACATTCAATATAAAACA [CACACA_site41]”, the “gcPBM binding intensity (ln)” value is reported as 10.2. With “AAAAAAAAAAGACACACACACAATAGTATATAAATC [CACACA_site6579]” the “gcPBM binding intensity (ln)” value was 10.2. With “TTTTAAATAAAAAAATTAAATTAAAATATATAAAAA [XGTACX_negctrl_site490]” the “gcPBM binding intensity (ln)” value was 8.82. With “AACACGCGCAGACACACACACACACCCACATATATA [CACACA_site2205]” the “gcPBM binding intensity (ln)” value was 10.2. For “CTATATCATTTTCTAGCACACACATTGTTATTACCT [CACACA_site8204]”, the “gcPBM binding intensity (ln)” value was 9.84. “TTATTTAGTATATTATGTACATACAATGCCTGGGAA [XGTACX_site4578]” was tested, and the “gcPBM binding intensity (ln)” value was 9.21. For “CACAAAAAGAAACACACACACATATATATTTATTAT [CACACA_site3646]”, the “gcPBM binding intensity (ln)” value was 10.1. For “ATTCATCTATTTTGTAGTACTAAATATATATCTACT [XGTACX_site8790]”, the “gcPBM binding intensity (ln)” value was 9.46. “AATTAATATTTAAATTGTACATGAACATTTTAATGT [XGTACX_site462]” was tested, and the “gcPBM binding intensity (ln)” value was 8.97. In the case of “AAAAGATGCGCATACACACAGATGAATAACAAAAAA [CACACA_site6865]”, the “gcPBM binding intensity (ln)” value is reported as 9.74. “TATGTACACCCATATACACACCTCTATAATATATAT [CACACA_site4563]” was tested, and the “gcPBM binding intensity (ln)” value was 9.67. For “TACATTTAAAAAAAAACACACATATATATATATATA [CACACA_site2535]”, the “gcPBM binding intensity (ln)” value was 8.99. For “TATAAAAATAAGCACACACACAAATATATATTTATT [CACACA_site922]”, the “gcPBM binding intensity (ln)” value was 10.1. For “TAGACTCCCAGACACACACACACACCCATATAATAT [CACACA_site593]”, the “gcPBM binding intensity (ln)” value was 10.2. “ATTATATAATTGTCTTCACACACACCGATATATATA [CACACA_site8883]” was tested, and the “gcPBM binding intensity (ln)” value was 9.93. With “ATTTATACATATAAACGTACATACATATATAATATT [XGTACX_site2969]” the “gcPBM binding intensity (ln)” value was 9.3. With “TACACCAAAAAAAAACGTACAAAATCCCACCCAGAC [XGTACX_site4622]” the “gcPBM binding intensity (ln)” value was 10.6. In the case of “TATATATTTCATAATACACACGAAAAAAAAAAAAAA [CACACA_site8972]”, the “gcPBM binding intensity (ln)” value is reported as 9.31. “TTTATGGATGTGTATGCATGCCTAAATAAATATATG [TGCATGCA_site916]” was tested, and the “gcPBM binding intensity (ln)” value was 9.1. In the case of “CTTCAATTAAAATTCACACATATAAATTAAAATATT [CACACA_site6129]”, the “gcPBM binding intensity (ln)” value is reported as 9.06. With “ACGTTTACGTTATTATGTACGTAATATATCATACCT [XGTACX_site5006]” the “gcPBM binding intensity (ln)” value was 9.09. With “ATATTATAATTAAAACGTACGTATTTATGAATTCAT [XGTACX_site1047]” the “gcPBM binding intensity (ln)” value was 9.16. With “AAAAAAATTCTGACTTGTACATATAAAATTTACAAA [XGTACX_site4408]” the “gcPBM binding intensity (ln)” value was 8.78. “TAATAAATAGGACACACACACATATATATATATTAT [CACACA_site4891]” was tested, and the “gcPBM binding intensity (ln)” value was 10.1. With TAAAAATATATATGATTGCACTTAGGACAATATATA the “gcPBM binding intensity (ln)” value was 9.14. For “ATAATCCTGAAACACACACACACACCCATAAATAAA [CACACA_site481]”, the “gcPBM binding intensity (ln)” value was 10.1. With “AAAAAAAAAAAACACACACACACACCCAAATATATA [CACACA_site150]” the “gcPBM binding intensity (ln)” value was 10.1. In the case of “AAAAATATAAACTGCACACACACAAAAAAAGAAAAA [CACACA_site648]”, the “gcPBM binding intensity (ln)” value is reported as 10.1. With “AAAAAAAAAAAACACACACACACATACAAAATATAT [CACACA_site1448]” the “gcPBM binding intensity (ln)” value was 10.3. With “AAAAAAAAAAAAAAAAAAAAATTTCAATTATATTGA [GTGCAC_negctrl_site642]” the “gcPBM binding intensity (ln)” value was 8.91. In the case of “AACACGCACAGACACACACACAAAAATGATTAAAAA [CACACA_site7195]”, the “gcPBM binding intensity (ln)” value is reported as 9.67. “ACATCAAGCAGACACACACACACACCCACCCACCCA [CACACA_site8012]” was tested, and the “gcPBM binding intensity (ln)” value was 10.4. In the case of “AAAAGAATTACTTTCACACATATATATCTGTAAATA [CACACA_site5798]”, the “gcPBM binding intensity (ln)” value is reported as 9.15. “AACAAATACAGACACACACACACACTAATAAAAAAA [CACACA_site8067]” was tested, and the “gcPBM binding intensity (ln)” value was 10.3. “AATACCCAAGGACACACACACACATATATATATATA [CACACA_site8345]” was tested, and the “gcPBM binding intensity (ln)” value was 10.2. With “AAAAAGAAAAAACTTACACACATATATACAGACATG [CACACA_site550]” the “gcPBM binding intensity (ln)” value was 9.93. “AATATATATAAATATTGTACAAAAATATATATATAT [XGTACX_site2910]” was tested, and the “gcPBM binding intensity (ln)” value was 9.26. With “ACAAAATATACAAAATGTACAAAATTTACAAAATAT [XGTACX_site6466]” the “gcPBM binding intensity (ln)” value was 9.43. With “TACACGCAGAAACACACACACACACCCATATATATA [CACACA_site637]” the “gcPBM binding intensity (ln)” value was 10.3. For “TATTAATTCATTTTTTTTTTTTTTTTTTTTTTTTTT [CACACA_negctrl_site1215]”, the “gcPBM binding intensity (ln)” value was 9.13. “ACATATAAAATATATACACACATATAAATACATTAA [CACACA_site3867]” was tested, and the “gcPBM binding intensity (ln)” value was 9.75. “ATCAAAAGAAAACACACACACATACAGATATATATA [CACACA_site5974]” was tested, and the “gcPBM binding intensity (ln)” value was 10.2. With “AAGTAAAAAAATAGCACACACACAAAAACACAGACA [CACACA_site4839]” the “gcPBM binding intensity (ln)” value was 10.2. For “AACATTATAGGACACACACACACATATATATATATA [CACACA_site4721]”, the “gcPBM binding intensity (ln)” value was 10.2. For “TTTAAAGTTTTATACACACACCAAAGTTATTCTAAT [CACACA_site6432]”, the “gcPBM binding intensity (ln)” value was 9.56. In the case of “AAACCGTGGGAGCACACACACACACCCACCCATATA [CACACA_site332]”, the “gcPBM binding intensity (ln)” value is reported as 10.2. With “TTGGCATACAGACACACACACACACGCCCACATATA [CACACA_site6425]” the “gcPBM binding intensity (ln)” value was 10.2. With “TATATTTAGTAAAAAGGTACCATTCTTATTTATATT [CACACA_negctrl_site1165]” the “gcPBM binding intensity (ln)” value was 9.13. In the case of “AAAATAAAATAAAACACAAAAAAATAAAACAAAATA [CACACA_negctrl_site16]”, the “gcPBM binding intensity (ln)” value is reported as 9.8. In the case of “CACATATAAATATTAACACACATAATGAGTTATATA [CACACA_site7316]”, the “gcPBM binding intensity (ln)” value is reported as 9.33. “TTTGTCATTTTATTATGTACTCAGCATATAGGGGGG [XGTACX_site505]” was tested, and the “gcPBM binding intensity (ln)” value was 10.5. “AAAAAAAAAAAAAAATGTACATATATATATATATTA [XGTACX_site7330]” was tested, and the “gcPBM binding intensity (ln)” value was 8.98. For “TATTGTATGGTAGGATATGATGTTATTTGTTATAAT [CACACA_negctrl_site202]”, the “gcPBM binding intensity (ln)” value was 9.45. With “TCTATATAGATTTGCACACATAAAAATGCTTATATA [CACACA_site2389]” the “gcPBM binding intensity (ln)” value was 9.27. With “TATACGCAGAAACACACACACATACACCCACATACA [CACACA_site1723]” the “gcPBM binding intensity (ln)” value was 10. With “CTAGCAAATACATACACACACACACCGATACAGATA [CACACA_site5853]” the “gcPBM binding intensity (ln)” value was 10.2. In the case of “GTAGTCCAAAAAAAGCGTACACAGAAAAAAAAAAAA [XGTACX_site4273]”, the “gcPBM binding intensity (ln)” value is reported as 9.14. In the case of “AAAACAAACAGACACACACACATATTTATATTTATA [CACACA_site7681]”, the “gcPBM binding intensity (ln)” value is reported as 10.1. With “ATTAAAAAAGAATATACACACCAAAACTGTTTGTTA [CACACA_site4687]” the “gcPBM binding intensity (ln)” value was 9.21. “CACGCGCCCGGACACACACACACACCCATATATATA [CACACA_site5251]” was tested, and the “gcPBM binding intensity (ln)” value was 10.2.
